Pol eta inh – inhibitors of human DNA polymerase eta; Q9Y253; recombinant Pol eta, fluorescent DNA replication assay; Potency, µM (titrated, usually from 114 µM), for the others: at the top dose activity change, negative = inhibition, usual class: inhibitors; 390,000 compounds, 1.2% hits; AID 588591; further: on the % scale 0 is the no-effect control and ±100 the full control effect
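Pol eta (10 nM) was preincubated with compounds for 15 min at room temperature, after which fluorescent replication substrate (50 nM final) was added to start the reaction. Fluorescence was read kinetically at 0 and 10 min.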
TDP1 block – inhibitors of human tyrosyl-DNA phosphodiesterase TDP1; Q9NUW8; Potency, µM (doses to about 130 µM), without a hit: at the highest dose activity change, negative = inhibition, actives largely listed as inhibitors; 350,000 compounds, 0.28% hits; recombinant TDP1, AlphaScreen DNA substrate cleavage; further: on the % scale 0 is the no-effect control and ±100 the full control effect; nearly all actives have a fitted effect of over 40% in size
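Compounds were preincubated with Tdp1 (1 nM final) for 15 min at room temperature before substrate (15 nM final) started a 5 min reaction; beads (10 ug/ml final) were then added for 10 min before AlphaScreen detection.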
Pol beta inh – DNA polymerase beta (human) inhibition; P06746; Pol beta primer extension/strand displacement, fluorescence kinetic; Potency, µM (top dose mostly 114 µM), for inactives: top-dose activity change, negative = inhibition, usual class: inhibitors; 340,000 compounds, 1.3% hits; AID 485314; further: on the % scale 0 is the no-effect control and ±100 the full control effect
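Kinetic readout of DNA synthesis with strand displacement by Pol beta. Compound and 10 nM enzyme sit 15 min at room temperature; 50 nM substrate starts the reaction, read immediately and at 10 min.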
POLI inh – DNA polymerase iota (human) inhibition | Pol iota fluorescent replication assay, 10 min | Q9UNA4 | Potency, µM (doses to about 115 µM), inactives show at the highest dose activity, negative = inhibition, hits mostly inhibitors | 390,000 compounds, 1% hits
Target sequence (Q9UNA4 whole entry, looked up): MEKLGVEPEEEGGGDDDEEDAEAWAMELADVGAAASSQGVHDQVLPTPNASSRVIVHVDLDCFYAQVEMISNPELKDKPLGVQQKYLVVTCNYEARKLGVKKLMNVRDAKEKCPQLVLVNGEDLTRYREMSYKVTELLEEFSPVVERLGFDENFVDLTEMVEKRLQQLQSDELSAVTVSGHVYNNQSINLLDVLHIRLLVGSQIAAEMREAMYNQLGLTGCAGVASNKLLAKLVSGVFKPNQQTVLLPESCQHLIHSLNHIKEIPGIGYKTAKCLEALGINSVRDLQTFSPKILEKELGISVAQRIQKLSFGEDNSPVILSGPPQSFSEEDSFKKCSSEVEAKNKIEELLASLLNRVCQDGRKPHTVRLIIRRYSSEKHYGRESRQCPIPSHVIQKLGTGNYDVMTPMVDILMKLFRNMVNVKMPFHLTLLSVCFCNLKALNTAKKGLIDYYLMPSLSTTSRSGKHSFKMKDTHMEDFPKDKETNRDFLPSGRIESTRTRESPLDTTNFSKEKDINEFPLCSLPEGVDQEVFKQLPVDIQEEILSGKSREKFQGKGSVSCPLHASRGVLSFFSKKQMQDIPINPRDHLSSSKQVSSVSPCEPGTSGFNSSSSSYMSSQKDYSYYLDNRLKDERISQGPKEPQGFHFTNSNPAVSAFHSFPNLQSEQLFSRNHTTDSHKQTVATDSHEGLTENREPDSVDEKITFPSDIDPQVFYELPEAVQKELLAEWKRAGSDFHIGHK
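Fluorescent replication assay read twice, at 0 min and 10 min after adding 50 nM (final) substrate. Enzyme (10 nM) and compounds were first incubated 15 min at room temperature; enzyme-free buffer wells were negative controls.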
POLK inh – blocks human DNA polymerase kappa activity; Q9UBT6; purified Pol kappa, fluorescent DNA synthesis assay, 10 min; Potency, µM (doses to about 107 µM), inactives show top-dose activity, negative = inhibition, hits mostly inhibitors; 400,000 compounds, 0.53% hits; further: on the % scale 0 is the no-effect control and ±100 the full control effect
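Enzyme at 10 nM met test compounds for 15 min at room temperature. Substrate addition (50 nM final) began the reaction, which was monitored by fluorescence at 0 and 10 min.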
FEN1 inhibitor – human FEN1 inhibition; Recombinant FEN1 flap cleavage, fluorescence, 15 min; Potency, µM (highest dose often 114 µM), for inactives: at the highest dose activity change, negative = inhibition, usual class: inhibitors; 390,000 compounds, 0.35% hits; P39748; further: on the % scale 0 is the no-effect control and ±100 the full control effect; nearly all actives have a fitted effect of over 65% in size
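Concentration–response screening of FEN1 (10 nM): 15 min compound preincubation at room temperature, reaction started with 50 nM substrate and read at 0 and 15 min. Corrected, normalized data were fitted by a four-parameter Hill equation.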
Starred values were filed as active, the others as inactive; ? = inconclusive; · = not tested or not shown; ! = repeats disagree; [ ] = dose if it differs, or a comment. Shown are actives, neighbours in structure and some others; about 2.4% of the full set was active somewhere. The call rests on the fitted dose curve; in most records, active means well fitted curve in the direction sought with a large enough effect; inconclusive means small, poorly fitted or top-dose-only effect, or another doubt; inactive means no such curve, though single readings can be large; an effect the other way counts as inactive or inconclusive. Potency means the concentration at half of the fitted maximal effect.

SMILES | Pol eta inh | TDP1 block | Pol beta inh | POLI inh | POLK inh | FEN1 inhibitor
COc1ccc(-c2noc(CSc3nc4ccccc4[nH]3)n2)cc1OC | -15% | 7% | -1% | 21% | -4% | 0%
COc1cc(/C=C2/SC(=S)NC2=O)ccc1OS(=O)(=O)c1ccc(C)cc1 | 28µM* | 6% | 35µM* | ? | -19% | 79µM*
Cc1ccc(/C=C2\SC(=S)N(C(Cc3ccccc3)C(=O)O)C2=O)cc1 (configuration not stated) | 79µM* | 6% | 89µM* | 11% | -2% | 4%
Cc1ccc(-c2nc3s/c(=C\c4ccco4)c(=O)n3n2)cc1 | 89µM* | · | 28µM* | 25µM* | -42% | -5%
O=C(C[n+]1cccc(I)c1)c1ccc(F)cc1 | · | · | · | 9% | 3% | 1%
Cc1ccc(N=Nc2c(N)nn3c(C)cc(C)nc23)cc1 | -16% | 2% | 1% | 0% | -4% | 2%
Cc1noc(C)c1C(=O)N1CCC2(CCCN(Cc3ccc(C#N)cc3)C2)CC1 | · | · | · | · | -2%[60.1 µM] | ·
COc1cc(/C=N/NC(=O)CC#N)cc(Br)c1O | -27% | -6% | 6% | 45µM* | -16% | -2%
O=C(O)COc1ccccc1/C=N/Nc1ccc(S(=O)(=O)Nc2ccc(Cl)cc2)cc1[N+](=O)[O-] | 28µM* | 8% | ? | ? | ? | ?
COc1cccc(-c2[nH]nc3c2C(c2ccoc2)C(C#N)=C(N)O3)c1 (configuration not stated) | ? | -8% | 35µM* | ? | -16% | 1%
CN(C)c1ccc(/C=C/c2ccnc3ccc([N+](=O)[O-])cc23)cc1 | · | · | · | ? | 7% | 13%
O=C(O)CN1C(=O)c2ccc(Oc3ccc4c(c3)C(=O)N(CC(=O)O)C4=O)cc2C1=O | 32µM* | · | 25% | -9% | -37% | -5%
NC(=O)C1CCN(C2=C(NS(=O)(=O)c3ccc(Br)cc3)C(=O)c3ccccc3C2=O)CC1 | -18% | · | 9% | ? | 2% | 1%
O=C(O)c1ccc(Nc2nc(-c3ccc([N+](=O)[O-])cc3)nc3ccccc23)cc1 | ? | · | 56µM* | ? | -12% | ?
COc1ccc2oc(-c3ccco3)cc(=O)c2c1 | 0% | 5% | 50µM* | 7% | 8% | -9%
CN1C(=O)c2ccccc2Sc2ccc(NC(=O)Nc3ccccc3F)cc21 | -18% | 11% | -6% | 10% | -5% | -10%
O=C(C[n+]1csc2ccccc21)c1cccc([N+](=O)[O-])c1 | · | · | · | -6% | 7% | -6%
C#CCOCCOCCOCCNc1nc(N2CCN(C(=O)CCCCCCCCCCNC(=O)Cn3cc(C[C@@H](C)O)nn3)CC2)nc(N2CCN(C(=O)CCCCCCCCCCNC(=O)[C@H](CCCN=C(N)N)n3cc(C[C@@H](C)CC)nn3)CC2)n1 | ? | 9% | · | 25% | -12% | 89µM*
CN(CC(=O)O)c1ccc(/C=C2\C=Cc3ccccc32)cc1 | · | · | · | 50% | 56µM*! | -1%
CC(=O)N1CCc2cc(S(=O)(=O)CCC(=O)NCc3ccc4c(c3)OCO4)ccc21 | ? | 4% | 45µM* | -12% | -11% | -1%
O=C(Nc1ccncc1)c1cc2ccccc2cc1O | -12% | · | · | 7.9µM* | -1% | 3%
Cc1ccc(C(=O)Nc2ccc(C(=O)O)cc2)cc1S(=O)(=O)N1CCC(C)CC1 | -11% | 0%[12.3 µM] | 0% | -14% | 9% | -2%
Cn1cnnc1SCC(=O)Nc1nc(-c2ccccc2)cs1 | -10% | 35µM* | 16µM* | 38% | -5% | 0%
CCc1cccc2c(C(O)c3c[nH]c4ccccc34)c[nH]c12 (configuration not stated) | · | · | · | 28% | -11% | -22%
CCc1ccc(C(c2ccc(CC)cc2)C(Cl)Cl)cc1 | -15% | 20µM*! | · | 11% | -21% | -18%
SMILES | Pol eta inh | TDP1 block | Pol beta inh | POLI inh | POLK inh | FEN1 inhibitor
O=C1CCn2c1c(O)c1ccccc1c2=O | 8% | · | · | ? | -23% | -4%
O=C(NCc1ccco1)C1Cc2ccccc2CN1S(=O)(=O)c1ccccc1F (configuration not stated) | 10µM* | · | · | 13µM* | ? | -21%
COc1ccc(NC(=O)C2CCN(S(=O)(=O)c3ccc4c(c3)NC(=O)C(C)S4)CC2)cc1 (configuration not stated) | -3% | 0% | 20% | 25% | -2% | -6%
O=[N+]([O-])c1ccc2c(c1)C=C/C2=C/c1ccccc1 | · | · | · | ? | -8% | -21%
COc1cc(C2Nc3ccccc3-c3nnc(SCc4ccc(Cl)cc4)nc3O2)ccc1OCC(=O)O (configuration not stated) | -8% | · | ? | 5% | -26% | 14%
Cc1ccc(C(=O)Oc2coc(CSc3nnc(NC(=O)c4cccs4)s3)cc2=O)cc1 | ? | -12% | 25µM* | ? | ? | -16%
CO/N=C(/C(=O)N[C@@H]1C(=O)N2C(C(=O)O)=C(CSc3nnnn3C)CS[C@H]12)c1csc(N)n1 | · | · | · | · | -5%[19.4 µM] | ·
CCCCNc1nc(=S)[nH]c2cc(OC)c(OC)cc12 | -5% | 6% | 89µM* | 5% | -3% | -21%
CC(=O)Nc1cccc(C(=O)/C=C/c2ccco2)c1 | ? | -12% | 8% | ? | -32% | 1%
O=C(Oc1ccccc1)N1CCC2(CCCN(c3ncccn3)C2)CC1 | · | · | · | · | -13%[60.1 µM] | ·
O=C(COc1ccccc1)NC1C(=O)N2C(C(=O)O)=C(Cl)CSC12 (configuration not stated) | ? | · | 14% | ? | -36% | -15%
CCCN1CNc2c(c(=O)[nH]c(=S)n2CCc2ccsc2)C1 | · | 1% | · | 15% | 14% | 7%
CC1(N2CCOCC2)CC2(O)C(=[N+]1[O-])CCc1c2no[n+]1[O-] (configuration not stated) | 18µM* | -3% | 2% | ? | ? | ?
O=C(O)Cn1cnc2scc(-c3cccs3)c2c1=O | 20µM* | · | 20µM* | ? | -25% | -9%
COc1cc2c(NC3CCN(C(C)C)CC3)nc(N3CCCN(C)CC3)nc2cc1OCCCN1CCCC1 | · | · | · | ? | -34% | 22µM*
C=C(CO)C1Cc2cc(C(C)=O)ccc2O1 (configuration not stated) | 20µM* | · | ? | ? | ? | ?
COc1cccc(/C=C2/C(=O)NN(c3ccc(Br)cc3)C2=O)c1O | 79µM* | -11% | ? | 29% | -25% | -8%
O=C(C[N+]1(CC(O)c2ccccc2)CCCCC1)c1ccccc1 (configuration not stated) | · | · | · | -21% | -11% | 45%
CCC1(c2ccc(OC)cc2)NC(=O)N(C)C1=O (configuration not stated) | · | 11% | · | · | 16%[60.1 µM] | ·
COc1cc2nc(CCNCc3ccccc3)nc(NC3CCN(C)CC3)c2cc1OC | · | · | · | -3% | -10% | 45µM*

From PubChem BioAssay
